Shiga toxin inh = Shiga toxin inhibition | Vero cells, Shiga toxin protein synthesis inhibition reporter | inhibition, % at 38.7 µM | 9.2% of 290,000 active | AID 2315; in the data active means inhibition mostly above about 28%, no sharp cut-off; inactive means mostly below about 43%
Cycloheximide cs = affects cycloheximide protein synthesis inhibition readout, counter-screen | max response, % | cell reporter, cycloheximide protein synthesis inhibition counterscreen | 12% of 300,000 active | AID 2314; in the data active means max response mostly above about 13%, no sharp cut-off; inactive means mostly below about 14%; further: read at 38.3 µM for the half of the compounds with a filed dose
FMDV antiviral = blocks foot and mouth disease virus | FMDV antiviral cell-based qHTS | Potency, µM (highest dose often 57.9 µM), most hits filed as inhibitors | 1.2% of 410,000 active; calls by dose curve; tested in HEK293T cells; further: read-out not given here; nearly all actives have a fitted effect of over 45% in size
Sm TGR block = S. mansoni TGR enzyme inhibition | purified TGR, DTNB reduction, TNB absorbance 405 nm | Potency, µM (titrated, usually from 114 µM), actives largely listed as inhibitors | AID 485364 | 3% of 360,000 active | Q962Y6; active means well fitted inhibition curve with a large enough effect; inconclusive means small, poorly fitted or top-dose-only effect; inactive means no such curve, though single readings can be large or run the other way; further: nearly all actives have a fitted effect of over 60% in size
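First, TGR (20 nM dispensed) and NADPH were mixed with compound. Second, a 15 min room-temperature incubation followed. Third, further NADPH and then DTNB were added to start the reaction. Finally, TNB absorbance was monitored kinetically.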
Each line names hits and unclear results; the compound was inactive in the other large screens; ! = not confirmed by another sample. This is a sample that favours compounds with a hit; in the whole collection about 12% have one here.

Cc1ccccc1NC(=O)Nc1nnc(N2CCCCCC2)s1	none (no result: Shiga toxin inh, Cycloheximide cs)
COc1ccc(/C=C/c2nc(C#N)c(N3CCCCC3)o2)cc1OC	none (no result: Shiga toxin inh, Cycloheximide cs)
COc1ccc(CCN2C(=O)N(c3ccc(F)cc3)C(=O)C2CC(=O)Nc2ccccc2)cc1 (stereo not given)	none (no result: Shiga toxin inh, Cycloheximide cs)
COc1ccccc1CN(C)C(=O)c1ccc(COc2ccccc2)cc1	none
CC(C)(C)OC(=O)N1CCC[C@H]1c1nnc(SCc2ccc(Cl)cc2Cl)o1	FMDV antiviral 40µM
O=C(N/N=C/c1cccnc1)c1ccc2c(c1)OCO2	Shiga toxin inh 55, Cycloheximide cs 38
COC(=O)c1cc(NC(=O)c2cccc(C(F)(F)F)c2)c(=O)oc1C	Sm TGR block inconclusive
c1ccc(Oc2nc(NC3CCCCC3)c3[nH]cnc3n2)cc1	none (no result: Sm TGR block)
COc1cc(OC)cc(C(=O)NNC(=O)c2cc3c(s2)CCCC3)c1	none
Cc1ccc(N(C(=O)CNC(=O)c2ccco2)C(C(=O)NC2CCCCC2)c2cccnc2)cc1C (stereo not given)	none
CN(C)c1ccc(NC(=O)C(=O)NCCOc2ccccc2)cc1	none
O=C(NCCCN1CCN(c2cccc(Cl)c2)CC1)c1cnn(-c2ccc(F)cc2)c1-n1cccc1	FMDV antiviral inconclusive (no result: Shiga toxin inh, Cycloheximide cs)
O=C(COC(=O)C1=COCCO1)Nc1cccc(Oc2ccccc2)c1	none
O=C(Cn1ccc(C(F)(F)F)n1)Nc1ccc(S(=O)(=O)NCc2ccco2)cc1	Sm TGR block 45µM
COc1ccccc1NS(=O)(=O)c1cccc(NC(=O)c2cc3ccccc3oc2=O)c1	Shiga toxin inh 87, Cycloheximide cs 60
COc1cc(C(=O)Nc2ccc3c(c2)C(=O)c2ccccc2C3=O)cc(OC)c1OC	none
O=C(O)C1CCN(S(=O)(=O)c2cccc3nsnc23)CC1	none
COc1cc(/C=C(/C#N)c2nc3ccccc3[nH]2)ccc1OC(=O)c1ccco1	Shiga toxin inh 82, Cycloheximide cs 28 (no result: FMDV antiviral)
Cc1ccc(C)c(CSc2nnc3[nH]c(=O)cc(-c4ccccc4)n23)c1	FMDV antiviral inconclusive (no result: Shiga toxin inh, Cycloheximide cs)
COc1ccc(O)c(N)c1	Sm TGR block 3.2µM (no result: FMDV antiviral)
Cc1ccc(NC(=O)N2CCc3ccccc3C2)cc1	Shiga toxin inh 57.8, Cycloheximide cs 48.0
COc1cc(/C=N/NC(=O)c2cccnc2)ccc1OCC(=O)Nc1ccc(C)cc1	Cycloheximide cs 21.1, Sm TGR block inconclusive
CC(/C=N/NC(=O)c1nnn(-c2nonc2N)c1CN(C)C)=C\c1ccco1	Sm TGR block 45µM
O=C(COc1ccccc1Cl)NCCc1ccc2c(c1)OCCO2	Shiga toxin inh 58, Cycloheximide cs 42
Cc1ccc(C(=O)/C=C/c2ccco2)c(O)c1	Shiga toxin inh 56.2, Cycloheximide cs 36.9, Sm TGR block 44.7µM
COc1cc2c(cc1OC)CN(c1nc(-c3cccnc3)nc3ccccc13)CC2	FMDV antiviral 16µM, Sm TGR block inconclusive
COc1cccc(-c2nc(NC(C)(C)C)c3ccccc3n2)c1O	FMDV antiviral 25.1µM
COc1ccccc1N1CCN(C(=O)c2nn(C)c3c2CS(=O)(=O)c2ccccc2-3)CC1	Sm TGR block 8.91µM!
COc1cccc(CC(=O)NCC2Cc3cc(Cl)cc(-c4ncccn4)c3O2)c1 (stereo not given)	none (no result: Shiga toxin inh, Cycloheximide cs, Sm TGR block)
COCCN=c1scc(-c2ccco2)n1/N=C/c1ccc(O)c(O)c1O	Sm TGR block 13µM
Cc1cc(=O)[nH]c(SCC(=O)NNC(=O)Cc2ccccc2)n1	none
CCC(=O)Nc1cc(SCCO)cc([N+](=O)[O-])c1	none
CCCc1cc(C(=O)Nc2cccc(C(C)=O)c2)no1	Shiga toxin inh 66.5, Cycloheximide cs 31.1
CCc1cccc(C)c1NC(=O)Cn1ccn(-c2ccc(F)cc2)c(=O)c1=O	none (no result: Shiga toxin inh, Cycloheximide cs)
CCc1ccccc1NC(=O)Nc1ccc2c(c1)N(CC)C(=O)c1ccccc1S2	none (no result: Shiga toxin inh, Cycloheximide cs)
Cc1ccc(CSCc2ccc(C(=O)NCCc3ccc(Cl)cc3)o2)cc1	FMDV antiviral inconclusive (no result: Shiga toxin inh, Cycloheximide cs)
COc1cccc(-c2nc3ccc([N+](=O)[O-])cc3o2)c1	Shiga toxin inh 29
CCn1cc(S(=O)(=O)c2cccc(Cl)c2)c(=O)c2cc(F)c(N3CCN(C)CC3)cc21	Sm TGR block inconclusive (no result: Shiga toxin inh, Cycloheximide cs)
NC(=O)c1cccc(-c2noc(-c3ccccc3F)n2)c1	FMDV antiviral inconclusive (no result: Shiga toxin inh, Cycloheximide cs)
Cc1nn(-c2ccccc2)c(C)c1CCC(=O)O	Shiga toxin inh 90, Cycloheximide cs 42
O=C(NNC(=O)C1CCCCC1)c1ccco1	none
CCn1c(C)nc2cc(C(=O)N/N=C/c3cccc(O)c3O)ccc21	Shiga toxin inh 67, Cycloheximide cs 31
Nc1c(C(=O)c2ccc(Br)s2)oc2ccccc12	Cycloheximide cs 23
CC1(C)Cc2c(c(-c3ccco3)nc3sc4c(NCC5CCCO5)ncnc4c23)CO1 (stereo not given)	FMDV antiviral inconclusive, Sm TGR block 79µM
O=C(CN1CCN(c2ccc(F)cc2)CC1)c1cccs1	Sm TGR block 14µM
Cc1ccc(-c2nnc(-c3ccc(Br)cc3)o2)o1	Shiga toxin inh 27, Cycloheximide cs 18
CC(C)NC(=O)CSc1nc2ccccc2n1CC(=O)N(C(C)C)C(C)C	Shiga toxin inh 45.9, Cycloheximide cs 20.4
Nc1nnc(-c2cccc([N+](=O)[O-])c2)o1	none
CC(=O)c1cccc(NC(=O)NCCc2ccc(Cl)cc2)c1	Shiga toxin inh 38
COC(=O)c1ccc(Cl)cc1NC(=O)N(C)CCc1c(C)nn(C)c1C	none (no result: Shiga toxin inh, Cycloheximide cs)
CNC(=O)C1CCC(Cn2c(=O)c3sccc3n(CC(=O)Nc3ccc(C)c(F)c3)c2=O)CC1 (stereo not given)	none (no result: Shiga toxin inh, Cycloheximide cs)
Cc1cccc(Cn2c(=O)n(Cc3ccccc3)c(=O)c3sc4ccccc4c32)c1	none (no result: Shiga toxin inh, Cycloheximide cs)
CC(=O)c1ccc(Nc2nc(C)cc(C)n2)cc1	Cycloheximide cs 28
Cc1ccc(NC(=O)c2cnccn2)cc1C	Cycloheximide cs 34.1 (no result: Shiga toxin inh)
CC1(C)CCC[C@@]2(C)C1CC[C@@](C)(O)[C@@H]2CC[C@@](C)(O)C1CO1 (stereo not given in full)	none (no result: Shiga toxin inh, Cycloheximide cs, Sm TGR block)
O=C(NCc1ccccc1)c1ccc(Oc2ccc(C(=O)NCc3ccccc3)cc2)cc1	none
C=CCNc1ncnc2ccccc12	none (no result: FMDV antiviral)
COc1ccc(N2CCN(c3ncccc3C#N)CC2)cc1	Cycloheximide cs 11
Cc1cc(C)n(CC(=O)O)c(=O)c1[N+](=O)[O-]	Sm TGR block 40µM
CCOc1ccccc1/C=C/C(=O)c1ccc(Cl)cc1	Cycloheximide cs 14.5
O=C(NCCC1CCCC1)c1cccs1	Shiga toxin inh 45, Cycloheximide cs 40
COc1cc(CN2CCN(Cc3ccc(C)cc3)C(CCO)C2)cc(OC)c1O (stereo not given)	Sm TGR block 6.3µM
CN(CC(=O)NCc1ccc(F)cc1)S(=O)(=O)c1ccc(Br)s1	none
COc1cccc(C(=O)NNC(=O)c2ccccc2)c1	Shiga toxin inh 69.2, Cycloheximide cs 43.5
COc1ccc(N=C2S/C(=C\c3ccc(Cl)c([N+](=O)[O-])c3)C(=O)N2CCN(C)C)cc1	FMDV antiviral 28µM
Cn1c(=O)c(=O)n(C)c2cc(N3CCCC3)c(NS(=O)(=O)c3ccc(Cl)cc3)cc21	Sm TGR block 50.1µM
CCOC(=O)CSc1ncc(-c2ccccc2)cn1	none
CCCN(CCC)C(=O)Cn1c(=O)n(-c2ccc(CC)cc2)c(=O)c2c3c(sc21)CCC3	none (no result: Shiga toxin inh, Cycloheximide cs)

Screens from PubChem.
